From PubChem BioAssay
Shiga inhibitor: inhibitors of Shiga toxin in Vero cells; 9.2% of 290,000 active; AID 2315; Vero cells, Shiga toxin protein synthesis inhibition reporter; inhibition, % at 38.7 µM; in the data active = inhibition mostly above about 28%, no sharp cut-off; inactive = mostly below about 43%; note: 0% is about no effect
HCMV inh: inhibitors of human cytomegalovirus; HFF cells, HCMV-luciferase reporter, 72 h; hits give low values; activity change, negative = inhibition, % at 57.5 µM; 4.5% of 410,000 active; AID 1259415; in the data active = activity change below about -60%; inconclusive = no clear call, values can overlap the other calls; inactive = above about -39%; note: % is set by controls: 0 for no effect and ±100 for the full control effect
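HFF cells seeded 16 h at 37C, treated with compounds, infected with luciferase-reporter HCMV at MOI 1 PFU/cell; luciferase read at 72 h post infection, normalized to buffer-only and Salinomycin controls.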
CHX counter: counter-screen for Shiga toxin inhibitors: cycloheximide protein synthesis inhibition; cell reporter, cycloheximide protein synthesis inhibition counterscreen; max response, %; 12% of 300,000 active; AID 2314; in the data active = max response mostly above about 13%, no sharp cut-off; inactive = mostly below about 14%; note: read at 38.3 µM for the half of the compounds with a filed dose; 0% is about no effect
Pf growth 48h: P. falciparum growth inhibition at 48 hours (one generation) | P. falciparum luciferase growth in erythrocytes, 48 h | Potency, µM (doses to about 28.7 µM), for the others: at the top dose activity change, negative = inhibition, actives largely listed as inhibitors | 5.9% of 310,000 active; note: potency is the fitted concentration of half-maximal effect; % is set by controls: 0 for no effect and ±100 for the full control effect
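Luciferase-expressing P. falciparum in infected erythrocytes (2% hematocrit, 0.1% parasitemia final) in RPMI 1640/0.5% Albumax were exposed to compound for 48 hours at 37 C, 5% CO2; growth read as luminescence.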
Pf growth 96h: P. falciparum growth inhibition at 96 hour, primary screen for plastid delayed-death inhibitors | Potency, µM (series often up to 28.7 µM), inactives show at the top dose activity change, negative = inhibition, actives largely listed as inhibitors | P. falciparum luciferase reporter growth, 96 h | 6.9% of 320,000 active; note: potency is the fitted concentration of half-maximal effect; % is set by controls: 0 for no effect and ±100 for the full control effect
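Two-generation exposure (96 h) targets delayed-death phenotype. Reporter parasites carrying integrated firefly luciferase, in red cells at 2% hematocrit and 0.05% parasitemia final, kept at 37 C, 5% CO2; luminescence loss indicates inhibition.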
Starred values were filed as active, the others as inactive; i = inactive; ? = inconclusive; / = not tested or not shown; [ ] = remark or other dose. An excerpt weighted towards active compounds, which were near 20% of everything screened. Unless noted, calls come from the whole dose curve; as a rule, active = well fitted inhibition curve with a large enough effect; inconclusive = small, poorly fitted or top-dose-only effect, or another doubt; inactive = no such curve, though single readings can be large or run the other way.

SMILES	Shiga inhibitor	HCMV inh	CHX counter	Pf growth 48h	Pf growth 96h
Cc1ccc(/C=N/NC(=O)CSc2nnc(-c3ccccc3)n2-c2ccc(Cl)cc2)o1	-0.7	-83.6*	-3.8	-20.2%	?
O=C(NC(=S)Nc1cccc2cc(O)ccc12)c1ccccc1Br	10.0	-19.5	5.6	-26.0%	13.1µM*
Cn1nc(-c2ccccn2)nc2c(=O)n(C)c(=O)nc1-2	24.6	-100.6*	8.0	2.94µM*	2.94µM*
CCn1cc(C(=O)NCCCN2CCN(C)CC2)c(=O)c2cc(S(=O)(=O)N3CCc4ccccc4C3)ccc21	-5.1	-5.6	-12.8	?	?
Cc1ccc(OCC(=O)OC(C)C(=O)NC2CCCCC2C)cc1C (centres undefined)	/	0.7	/	17.4%	15.0%
Cc1csc(SCC(=O)c2ccc(S(=O)(=O)N3CCOCC3)cc2)n1	27.5	17.8	-4.4	?	10.4µM*
CCOC(=O)c1cc(C#N)c(C)nc1N(CC)CC	-5.2	10.4	1.5	27.6%	0.0%
O=C1OC(c2ccccc2)=N/C1=C\N1CCCCC1	61.2*	60.5	42.1*	106.1%	424.7%
O=C(NCCn1cccn1)c1ccc(OC2CCN(CCc3ccccc3)CC2)cc1	28.7*	-3.5	14.2*	-23.5%	0.1%
CCc1ccc(N2C(=O)CC(N(CC3CCCO3)C(=O)/C=C/C(=O)O)C2=O)cc1 (centres undefined)	-3.7	13.3	-1.1	0.0%	-23.2%
CCOC(=O)c1nnn(-c2nonc2N)c1-c1ccc(F)cc1	13.7	8.0	5.8	11.7µM*	2.6%
COc1ccc(C2=NN(C(C#N)c3ccc(OC)c(OC)c3)C(c3ccccc3)C2)cc1 (centres undefined)	112.8*	45.2	43.1*	125.1%	/
CN(Cc1cccs1)[C@H]1CC[C@@]23CCCN2C(=O)CCC[C@H]3[C@H]1Cc1ccccc1	/	-35.2	/	/	/
CCOc1ccc(/C(O)=C2/C(=O)C(=O)N(CCOCCO)C2c2ccccn2)cc1 (centres undefined)	57.5*	2.0	38.6*	46.0%	31.6%
CCC(=O)Nc1ccc(/C(C)=N\NC(=O)c2ccc(OC)cc2)cc1	26.3	-2.9	8.0	-7.6%	?
CC(C)(C)OC(=O)NN=C(c1ccc(O)cc1)c1ccc(O)cc1	-0.4	6.6	-1.5	-12.3%	?
COC(=O)CSc1nnc(-c2ccc(OC)cc2OC)o1	-0.3	11.8	-0.9	-12.6%	59.4%
COc1ccc(C2/C=C\CN(S(=O)(=O)c3ccc(C)cc3)C(Cc3ccccc3)C(=O)N2Cc2ccc(F)cc2)cc1 (centres undefined)	-6.4	/	8.8	/	/
CSc1ccc(NC(=O)C2(C)CCN2C(=O)c2cc(C)n(C)n2)cc1 (centres undefined)	/	-19.7	/	/	/
COc1ccc(CNC(=O)c2ccc(Cn3nc(C)cc3C)o2)cc1	-5.6	-16.9	-1.4	3.5%	1.47µM*
Cc1ccc(C(=O)Nc2ccc(C(=O)N/N=C/c3ccccn3)cc2)cc1	31.1*	36.0	24.6*	?	21.6%
C/C(=N\NC(=O)Cc1ccccc1Cl)c1cccnc1	17.7	-15.4	24.6	?	1.65µM*
Cc1ccc(Nc2nc(N)c([N+](=O)[O-])c(NCCO)n2)cc1	23.6	-10.9	12.7*	?	?
COc1ccccc1N1CCN(C(=O)c2sc3ncnc(N4CCN(c5ccccn5)CC4)c3c2C)CC1	-0.6	/	-1.9	11.7µM*	1.7%
CCN(C(=O)CSc1nnc(Cn2nnc3ccccc32)o1)c1nc(C)cs1	-4.2	-21.7	-3.9	-2.4%	9.28µM*
SMILES	Shiga inhibitor	HCMV inh	CHX counter	Pf growth 48h	Pf growth 96h
Cc1ccccc1NC(=O)CCNS(=O)(=O)c1ccc2c(c1)CCC(=O)N2	-2.2	-38.3	-2.0	33.7%	?
O=C1Nc2ccccc2C1(O)C/C(=N/O)c1ccccc1 (centres undefined)	-9.4	-12.2	-3.3	5.0%	52.6%
CC(CN1CCCC1)OC(=O)c1ccc(F)cc1 (centres undefined)	-4.1	4.0	-1.2	6.2%	?
Cc1ccc(/C(C#N)=C\c2cn(C)c3ccccc23)cc1	25.3*	/	18.6*	-25.6%	/
COC(=O)[C@H](Cc1ccccc1)NC(=O)N1CCC(C)CC1	-10.3	87.9	9.1	37.1%	/
Cc1ccc(C(=O)OC(C)CN2CCN(C)CC2)cc1 (centres undefined)	48.5*	80.9	16.7*	8.8%	-2.1%
CC(C)OC(=O)c1sc2nc(-c3ccccc3)ccc2c1N	143.5*	?	66.1*	191.9%	344.9%
CCOC(=O)Cc1csc(NC(=O)C2C3C=CC(C3)C2C(=O)O)n1 (centres undefined)	15.3	-101.5*	4.7	13.9%	?
O=C(c1ccco1)[C@@H]1[C@@H]2C(=O)N(c3ccc(F)cc3)C(=O)[C@@H]2[C@H]2C=Cc3ccccc3N21	22.7	70.5	9.4	?	3.7µM*
Cc1cccc(-c2noc(-c3ccc(N4CCN(C)CC4)c([N+](=O)[O-])c3)n2)c1	/	-77.7*	/	/	/
C/C(=N/NC(=O)NC12CC3CC(CC(C3)C1)C2)c1ccccc1	28.8	-62.0*	-2.0	?	0.738µM*
CC(=O)c1cccc(N(CC(=O)Nc2ccc(F)cc2F)S(C)(=O)=O)c1	50.5*	70.5	29.6*	29.6%	17.5%
CCn1c(O)c(N=NC(=O)CNC(=O)c2ccco2)c2ccccc21	-10.6	-61.8*	-3.5	-1.1%	43.7%
CCOc1ccc(N2C(=O)/C(=C/c3ccccc3)N=C2SC)cc1	41.4	-20.6	13.6	154.9%	40.4%
COc1ccccc1C(=O)NC(=S)Nc1cccc2cc(O)ccc12	/	-0.6	/	/	/
Cc1ccn2c(Nc3ccc4c(c3)OCCO4)c(-c3ccc(N(C)C)cc3)nc2c1	/	74.3	/	/	/
Cc1ccc(NC(=O)CCc2ccc(C)o2)cc1	/	-28.5	16.4*	52.2%	-26.1%
COc1ccc(NC(=O)CNC(=O)N2CC(=O)Nc3ccccc32)cc1OC	5.4	-7.9	1.8	0.0%	23.3%
CCOC(=O)C1(C)CCCCN1C(=O)c1ccnc(Cl)c1 (centres undefined)	/	4.6	/	/	/
CC(C)C(NC(=O)c1ccccc1)C(=O)OCC(=O)N1CCCC1 (centres undefined)	/	-30.7	/	-22.0%	?
COc1ccc(C(=O)n2cnnc2N)cc1	-16.5	74.4	-2.0	12.3%	32.2%
C/C(CC(=O)Nc1ccccn1)=N\NC(=O)c1ccc(C)cc1	56.8	-4.3	18.4*	36.2%	i
O=C(c1ccc([N+](=O)[O-])cc1)N(c1ccccn1)c1ccccn1	-24.1	-17.9	1.2	9.4%	-16.1%
C=CCn1c(=O)c2ccccc2n2nnc(C(=O)OCC)c12	16.4	-62.5*	9.4	47.4%	41.8%
Cc1ccnc(N2CCCC(C(=O)Nc3cccc(C)c3C)C2)n1 (centres undefined)	-6.2	-39.0	-4.2	15.3%	99.7%
SMILES	Shiga inhibitor	HCMV inh	CHX counter	Pf growth 48h	Pf growth 96h
CC(C)(C)NC(=S)Nc1ccc(Nc2ccccc2)cc1	46.4*	-36.7	19.1*	?	/
O=C(NC1CCOC1)c1ccc(OC2CCN(CCc3ccccc3)CC2)cc1 (centres undefined)	-3.0	?	-0.3	-6.2%	2.33µM*
Cc1cc(OCC(=O)NC(Cc2c[nH]c3ccccc23)C(=O)O)ccc1Cl (centres undefined)	/	11.7	/	/	/
CCCC1CCc2[nH]nc(C(=O)NN)c2C1 (centres undefined)	/	-27.3	/	1.6%	38.9%
Nc1nc(NCc2ccco2)nc(Nc2ccccc2)c1[N+](=O)[O-]	-6.0	0.2	-2.4	-3.4%	-23.1%
C/C(=N/NC(=O)c1ccc2c(c1)OCO2)c1ccc(NC(=O)C(F)(F)F)cc1	35.6*	35.3	41.2*	116.2%	89.5%
CN(Cc1ccccc1)C(=O)c1[nH]cnc1C(=O)NCc1ccc(CNC(=O)OC(C)(C)C)cc1	/	-1.4	/	?	?
COc1ccc(Nc2nc(-c3ccc(OC)cc3)cs2)cc1	70.1*	-10.0	63.2*	368.0%	66.6%
Cn1c(Cc2cccs2)nnc1SCc1nc2ccccc2[nH]1	16.7	4.6	-0.9	-21.2%	8.8%
